# Results: the supplement of paper PMC6555819
# Experiments:
# Experiment in all cases: PBM binding z-score (relative to random genomic background probes); higher = stronger binding; sequences stand for … in GC…GCGATTGACAGCGTAGAATGAAGG
# [1] = system: FXR:RXRa (NR concentration 270 nM, RXRa partner concentration 90 nM)
# In short: (§1)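 Binding z-scores were set against random background probes. The data came from custom Agilent 4×180K protein-binding microarrays carrying double-stranded probes with 34-nt variable regions, incubated 1 h with ligand-free nuclear receptor dimers. Partner-specific antibodies detected binding, and scanned fluorescence was regression-normalized.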
# [2] = system: LXRa:RXRa (NR concentration 270 nM, RXRa partner concentration 90 nM)
# In short: as §1
# [3] = system: LXRa homodimer (NR concentration 270 nM)
# In short: as §1
# [4] = system: LXRb:RXRa (NR concentration 270 nM, RXRa partner concentration 90 nM)
# In short: as §1
# [5] = system: LXRb homodimer (NR concentration 270 nM)
# In short: as §1
# [6] = system: PPARa:RXRa (NR concentration 270 nM, RXRa partner concentration 90 nM)
# In short: as §1
# [7] = system: PPARg:RXRa (NR concentration 180 nM, RXRa partner concentration 90 nM)
# In short: as §1
# [8] = system: PPARg:RXRa 270nM:90nM, anti-RXR (NR concentration 270 nM, RXRa partner concentration 90 nM)
# In short: as §1
# [9] = system: PPARg:RXRa 30nM:10nM, anti-RXR (NR concentration 30 nM, RXRa partner concentration 10 nM)
# In short: as §1
# [10] = system: PPARg:RXRa 90nM:30nM, anti-RXR (NR concentration 90 nM, RXRa partner concentration 30 nM)
# In short: as §1
# [11] = system: PPARg:RXRa DBDmut IVT, anti-RXR (DBD mutation: RXRa K156A/R161A, NR concentration 270 nM, RXRa partner concentration 90 nM)
# In short: as §1
# [12] = system: PPARg:RXRa IVT, anti-PPARg (NR concentration 270 nM, RXRa partner concentration 90 nM)
# In short: as §1
# [13] = system: PPARg DBDmut:RXRa IVT, anti-PPARg (DBD mutation: PPARg1 K132A/R137A, NR concentration 270 nM, RXRa partner concentration 90 nM)
# In short: as §1
# [14] = system: PPARg DBDmut IVT, anti-PPARg (DBD mutation: PPARg1 K132A/R137A, NR concentration 270 nM)
# In short: as §1
# [15] = system: PPARg homodimer (NR concentration 180 nM)
# In short: as §1
# [16] = system: PXR:RXRa (NR concentration 270 nM, RXRa partner concentration 90 nM)
# In short: as §1
# [17] = system: PXR homodimer (NR concentration 270 nM)
# In short: as §1
# [18] = system: RARa:RXR (NR concentration 270 nM, RXRa partner concentration 90 nM)
# In short: as §1
# [19] = system: RARa homodimer (NR concentration 270 nM)
# In short: as §1
# [20] = system: RARb:RXRa (NR concentration 270 nM, RXRa partner concentration 90 nM)
# In short: as §1
Sequence,PBM binding z-score [1],PBM binding z-score [2],PBM binding z-score [3],PBM binding z-score [4],PBM binding z-score [5],PBM binding z-score [6],PBM binding z-score [7],PBM binding z-score [8],PBM binding z-score [9],PBM binding z-score [10],PBM binding z-score [11],PBM binding z-score [12],PBM binding z-score [13],PBM binding z-score [14],PBM binding z-score [15],PBM binding z-score [16],PBM binding z-score [17],PBM binding z-score [18],PBM binding z-score [19],PBM binding z-score [20]
TCTAGCAGACCAGAGGGTCACTCAAGAGGTACGG,0.955,0.817,-0.662,1.1,-1.39,2.15,0.882,1.31,1.8,1.61,0.667,-0.0326,-0.965,-2.06,0.364,1.38,-0.694,1.85,-0.734,1.81
ATATGTAGGTTATCGGGTCATTCGGTTTGCGCAT,3.2,3.11,1.78,2.85,1.02,4.68,6.96,5.9,3.48,6.13,7.54,7.29,1.79,2.8,2.29,3.5,5.62,3.42,1.12,2.45
ACTAGCAGGCAAAGTTTGGGTCACTCAAACAAAG,0.0773,0.185,-0.475,0.807,-0.762,1.33,-0.0441,0.288,-0.32,0.224,-0.359,0.492,-0.258,-0.0533,0.153,0.68,-0.439,1.32,-0.701,1.07
AGAATGAGTTTATACGTAGATCAGGGAAGAAAGT,-0.0777,-0.0651,-0.37,-0.296,-0.286,-0.283,0.634,-0.311,0.114,-0.213,-0.616,0.0744,0.757,0.612,-0.608,0.81,1.21,-0.34,0.222,0.0922
TCTCGGAGGACACGAATGGTCAGAGCTCGACATC,0.104,0.0169,-0.468,-0.483,-0.915,-0.144,0.236,0.78,2.1,1.28,1.33,-0.256,-0.6,-0.622,-0.755,-0.324,-0.617,-0.159,-0.635,1.5
ATCGAAAGGTCGAAGTGAGTATAGAGAAAGGGAA,3.94,3.53,0.221,2.69,0.919,4.23,2.38,3.01,1.33,2.56,0.215,1.01,1.1,1.1,1.21,2.16,0.245,2.76,1.12,3.55
TAGCCTAGCTCATGGGCCAGTATACCACGCGAAC,-0.822,-0.837,-0.369,-0.9,-0.798,-0.776,0.282,-0.783,-0.762,-1.03,-1.04,-0.618,0.0751,-0.524,-0.407,-0.739,-0.677,-0.584,-0.475,-0.413
CAAACTAGGTCAAGAGGTCAAAATCCGCTTCCCG,6.73,6.04,5.14,5.6,1.75,6.65,9.69,8.11,7.03,8.2,7.82,8.13,1.85,1.15,4.78,5.89,1.57,7.65,1.73,5.35
CCCACTGGGCCAAAGGTCATTGATTCCAATGCTC,4.95,4.92,4.26,4.72,0.641,6.5,11.7,10.5,10.2,11,4.77,6.2,0.334,-0.118,3.86,5.36,1.81,6.34,1.99,4.39
GCTGCTAGGTCAACCGATGGTCAGCTAAAGCTCG,3.72,2.83,-0.00824,1.67,-0.103,3.53,2.64,3,0.428,1.82,4.93,4.21,-0.16,-0.394,1.63,1.43,-0.956,2.99,-0.609,4.22
ACTAGCAGGCCAAGTTTGGGTCACGCAAACAAAG,1.01,0.518,-0.2,1.33,-0.873,2.27,0.556,1.04,-0.0172,0.546,1.23,1.63,-0.285,-0.284,0.631,1.61,-0.0621,2.51,-0.0801,2.33
TCTCGGAGGACACGAAAGGTCACAGCTCGACATC,4.58,5.46,4.91,4.7,0.595,4.62,2.83,4.15,3.13,3.77,2.07,2.97,0.919,0.445,3.93,5.57,1.09,6,2.7,4.78
GCTAGCAGTCCATTTGGGTCACTCAATGACGGGC,0.123,-0.125,-0.706,-0.0386,-0.905,0.937,0.41,0.105,-0.37,-0.0818,0.379,1.16,-1.16,-1.53,0.032,0.67,0.689,0.82,-0.831,0.88
CAAACTAGGTCAAGAGGTCATAGTCCGCTTCCCG,6.79,6.06,5.4,4.74,1.48,6.55,9.82,8,6.96,8.16,8.3,8.47,3.3,2.09,5.93,5.98,2.28,7.42,2.36,5.19
CAAACTAGGGCAAGGTCAAAGTCGGTTTGTGCCA,5.18,4.46,2.44,3.77,0.468,5.56,7.92,6.99,4.88,7.3,7.65,7.58,2.3,3.24,3.66,4.71,1.95,4.96,2.12,4.14
TCTAGCAGGCCAGACGGTCACTCAAGAGGTACGG,-0.139,-0.465,-0.491,-0.378,-0.934,0.21,0.662,1.52,1.72,1.67,0.883,0.0624,-0.226,-0.934,-0.417,-0.727,-0.716,-0.457,-0.452,1.04
TCTATTAGTTGATTAGGGCACCCGAAACAGCGGA,0.613,0.698,0.336,0.367,0.572,0.646,0.343,1.83,3.73,2.91,2.25,1.68,0.695,1.2,1.1,0.419,0.671,0.573,1.64,0.873
ATCGAAAGGCCGAGGTGAGTATAGAGAAAGGGAA,0.0206,-0.227,-0.447,-0.337,-0.455,-0.0261,0.313,-0.133,-0.0137,-0.154,-0.777,0.581,-0.257,0.0911,0.14,-0.348,0.0633,0.0364,-0.273,1.53
AGTCAAAGATCACTAGGTAACGTAAGATTCAGCT,-0.239,0.0788,-0.206,0.152,-0.329,1.52,2.34,2.95,0.876,2.3,1.14,2.97,0.137,0.156,0.697,-0.103,0.0772,0.125,0.459,0.233
ACCTCTAGGTAAAGATAGTTCAGTGAATGCAAAT,0.216,3.68,0.25,0.57,-0.307,0.0564,0.269,0.318,0.0482,0.178,2.21,1.04,-0.152,0.355,-0.326,0.747,0.128,0.271,-0.309,0.426
GCTGCTAGGTCAACTGATAGTCAGCTAAAGCTCG,4,2.78,-0.18,1.91,-0.159,3.77,2.91,3.17,0.765,2.41,4.86,4.12,0.166,-1.36,0.644,1.05,-0.294,2.13,-0.287,4.09
GCTTGTAGATCAAGTTTAAGAAAGACTAAGCTAA,-0.477,-0.231,-0.318,-0.15,-0.39,0.142,-0.204,-0.0876,-0.116,-0.107,0.956,0.313,0.0425,0.223,-0.136,0.206,0.211,0.203,-0.548,-0.0982
TCATATAGGTAAAGGTGACAGTCGAACGATATGA,0.847,1.04,0.0349,0.847,-0.211,2.88,3.72,4.32,4.16,4.4,4.04,4.07,1.74,1.19,0.889,0.897,0.245,1.44,0.76,1.9
ATACCAAGGTGATCGTGAGGTCGTTGGTACTAAC,1.53,1.48,0.698,0.769,0.221,1.51,0.281,0.597,-0.201,0.338,0.259,1.28,-0.235,-0.0791,0.658,2.89,0.856,2.43,-0.116,1.43
CAAACTAGGTCACTGGAAGGTCAAAGTCCGCATG,5.47,5.41,4.68,4.88,1.36,5.88,9.17,7.25,5.53,7.22,8.42,8.89,7.66,2.9,9.82,5.36,2.12,7.1,3.34,4.9
TCTTGTAGTTCAAAGGTTAAGAAAGCCGAAGCCT,4.09,4.39,1.23,3.51,0.628,5.16,7.14,7.29,7.28,7.39,1.69,2.84,0.125,1.99,1.87,4.59,0.443,6.25,0.439,3.36
CCTATTAGTTGACCATAAGGGCATCCGAAGCTCG,0.924,0.501,0.549,0.384,0.423,0.26,0.493,0.533,-0.0651,0.145,0.225,0.238,0.764,0.611,0.73,0.903,1,0.903,1.97,1.37
TCGAGTAGGTTAGTAGGGGCATTCAGCCAACATA,0.292,-0.0612,-0.0759,0.774,-0.216,1.29,1.01,1.82,0.971,1.35,2.98,3.4,0.408,0.00263,0.668,0.244,0.000181,0.287,0.25,0.637
